Experimental data taken from PubChem BioAssay AID1159580 (chemical genetic matrix, 2015).
The whole screen tested about 5,500 compounds, of which about 2,000 (36%) were called active. Inconclusive results (about 18%) are left out. Cut-off read from the data, not from the text of the source: active = normalized growth mostly below about 0.91 (no sharp cut-off); inconclusive = no clear call, values can overlap the other calls; inactive = mostly above about 0.92. Some of the results follow.

Experiment: chemical genetic growth profiling, strain panel (AID 1159580);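 note: tested at 20 µM; growth read once vehicle control cultures reached saturation at 30 °C; 1 = growth at the plate median or of vehicle wells; lower values mean less growth of the strain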
Settings: growth OD

Measured: normalized growth

COc1ccc([C@@H]2CC(=O)c3c(O)cc(O)cc3O2)cc1O
inactive: S. cerevisiae deletion strains, locus YJR043C, strain POL32, active compounds read low 0.966 | S. cerevisiae deletion strains, locus YJR066W, strain TOR1, active compounds read low 0.95 | S. cerevisiae deletion strains, locus YJR075W, strain HOC1, active compounds read low 1.03 | S. cerevisiae deletion strains, locus YKL009W, strain mrt4, active compounds read low 1.01 | S. cerevisiae deletion strains, locus YKL068W, active compounds read low 0.998 | S. cerevisiae deletion strains, locus YKL085W, strain MDH1 (second series), active compounds read low 0.99 | S. cerevisiae deletion strains, locus YKL085W, strain MDH1, active compounds read low 0.99 | S. cerevisiae deletion strains, locus YKL160W, strain elf1, active compounds read low 0.954 | S. cerevisiae deletion strains, locus YKR001C, strain vps1, active compounds read low 1 | S. cerevisiae deletion strains, locus YKR026C, strain gcn3, active compounds read low 0.982 | S. cerevisiae deletion strains, locus YKR091W, strain srl3, active compounds read low 0.973 | S. cerevisiae deletion strains, locus YLL001W, strain dnm1, active compounds read low 0.947 | S. cerevisiae deletion strains, locus YLL026W, active compounds read low 0.993 | S. cerevisiae deletion strains, locus YLL041C, strain sdh2, active compounds read low 0.982 | S. cerevisiae deletion strains, locus YLR027C, strain aat2, active compounds read low 1 | S. cerevisiae deletion strains, locus YLR039C, strain RIC1, active compounds read low 1.06 | S. cerevisiae deletion strains, locus YLR058C, strain SHM2, active compounds read low 1.01 | S. cerevisiae deletion strains, locus YLR102C, strain apc9, active compounds read low 1.01 | S. cerevisiae deletion strains, locus YLR113W, strain HOG1, active compounds read low 1.02 | S. cerevisiae deletion strains, locus YLR221C, strain rsa3, active compounds read low 0.959 | S. cerevisiae deletion strains, locus YLR258W, strain gsy2, active compounds read low 0.977 | S. cerevisiae deletion strains, locus YLR262C, strain YPT6 (second series), active compounds read low 0.972 | S. cerevisiae deletion strains, locus YLR262C, strain YPT6, active compounds read low 1.03 | S. cerevisiae deletion strains, locus YLR268W, strain sec22, active compounds read low 1.06 | S. cerevisiae deletion strains, locus YLR320W, strain mms22, active compounds read low 0.93 | S. cerevisiae deletion strains, locus YLR330W, strain CHS5, active compounds read low 1.01 | S. cerevisiae deletion strains, locus YLR342W, strain FKS1 (second series), active compounds read low 0.979 | S. cerevisiae deletion strains, locus YLR342W, strain FKS1, active compounds read low 0.976 | S. cerevisiae deletion strains, locus YLR357W, strain rsc2, active compounds read low 0.953 | S. cerevisiae deletion strains, locus YLR370C, strain arc18, active compounds read low 0.97 | S. cerevisiae deletion strains, locus YLR371W, strain rom2, active compounds read low 1.01 | S. cerevisiae deletion strains, locus YLR384C, strain iki3, active compounds read low 0.972 | S. cerevisiae deletion strains, locus YLR418C, strain cdc73, active compounds read low 0.937 | S. cerevisiae deletion strains, locus YML016C, strain PPZ1, active compounds read low 1 | S. cerevisiae deletion strains, locus YML032C, strain rad52, active compounds read low 0.991 | S. cerevisiae deletion strains, locus YML120C, strain ndi1, active compounds read low 0.974 | S. cerevisiae deletion strains, locus YML124C, strain tub3, active compounds read low 1.01 | S. cerevisiae deletion strains, locus YMR058W, strain fet3, active compounds read low 0.969 | S. cerevisiae deletion strains, locus YMR078C, strain ctf18, active compounds read low 1.01 | S. cerevisiae deletion strains, locus YMR125W, strain sto1, active compounds read low 0.96 | S. cerevisiae deletion strains, locus YMR129W, active compounds read low 0.988 | S. cerevisiae deletion strains, locus YMR205C, strain PFK2, active compounds read low 0.952 | S. cerevisiae deletion strains, locus YMR223W, strain ubp8, active compounds read low 0.978 | S. cerevisiae deletion strains, locus YMR231W, strain pep5, active compounds read low 0.98 | S. cerevisiae deletion strains, locus YMR263W, strain SAP30, active compounds read low 1.03 | S. cerevisiae deletion strains, locus YMR307W, strain GAS1, active compounds read low 0.952 | S. cerevisiae deletion strains, locus YNL067W, strain RPL9B, active compounds read low 1.03 | S. cerevisiae deletion strains, locus YNL071W, strain lat1, active compounds read low 0.979 | S. cerevisiae deletion strains, locus YNL183C, strain NPR1, active compounds read low 0.944 | S. cerevisiae deletion strains, locus YNL209W, strain ssb2, active compounds read low 0.986 | S. cerevisiae deletion strains, locus YNL233W, strain BNI4, active compounds read low 1 | S. cerevisiae deletion strains, locus YNL248C, strain rpa49, active compounds read low 0.97 | S. cerevisiae deletion strains, locus YNL250W, strain rad50, active compounds read low 1.02 | S. cerevisiae deletion strains, locus YNL271C, strain bni1, active compounds read low 1.01 | S. cerevisiae deletion strains, locus YNL298W, strain CLA4, active compounds read low 1.02 | S. cerevisiae deletion strains, locus YNL307C, strain MCK1, active compounds read low 1.01 | S. cerevisiae deletion strains, locus YNL322C, strain KRE1 (second series), active compounds read low 0.987 | S. cerevisiae deletion strains, locus YNR049C, strain mso1, active compounds read low 0.973 | S. cerevisiae deletion strains, locus YNR052C, strain pop2, active compounds read low 1.02 | S. cerevisiae deletion strains, locus YOL012C, strain htz1 1.12 | S. cerevisiae deletion strains, locus YOL147C, strain pex11, active compounds read low 0.998 | S. cerevisiae deletion strains, locus YOR001W, strain rrp6, active compounds read low 0.988 | S. cerevisiae deletion strains, locus YOR061W, strain CKA2, active compounds read low 1 | S. cerevisiae deletion strains, locus YOR069W, strain VPS5, active compounds read low 1 | S. cerevisiae deletion strains, locus YOR070C, strain gyp1, active compounds read low 0.975 | S. cerevisiae deletion strains, locus YOR080W, strain dia2, active compounds read low 0.979 | S. cerevisiae deletion strains, locus YOR083W, strain WHI5, active compounds read low 0.934 | S. cerevisiae deletion strains, locus YOR106W, strain vam3, active compounds read low 0.946 | S. cerevisiae deletion strains, locus YOR136W, strain idh2, active compounds read low 1.01 | S. cerevisiae deletion strains, locus YOR144C, strain elg1, active compounds read low 0.999 | S. cerevisiae deletion strains, locus YOR184W, strain ser1, active compounds read low 0.986 | S. cerevisiae deletion strains, locus YOR231W, strain MKK1, active compounds read low 1.02 | S. cerevisiae deletion strains, locus YOR265W, strain rbl2, active compounds read low 0.983 | S. cerevisiae deletion strains, locus YOR270C, strain vph1, active compounds read low 0.933 | S. cerevisiae deletion strains, locus YOR290C, strain snf2, active compounds read low 0.924 | S. cerevisiae deletion strains, locus YOR316C, strain cot1, active compounds read low 1 | S. cerevisiae deletion strains, locus YPL051W, strain arl3, active compounds read low 0.967 | S. cerevisiae deletion strains, locus YPL055C, strain LGE1, active compounds read low 1.02 | S. cerevisiae deletion strains, locus YPL078C, strain atp4, active compounds read low 0.952 | S. cerevisiae deletion strains, locus YPL106C, strain sse1, active compounds read low 0.965 | S. cerevisiae deletion strains, locus YPL240C, strain hsp82, active compounds read low 0.997 | S. cerevisiae deletion strains, locus YPL256C, strain CLN2, active compounds read low 1.03 | S. cerevisiae deletion strains, locus YPR119W, strain clb2, active compounds read low 1.01 | S. cerevisiae deletion strains, locus YPR141C, strain kar3, active compounds read low 1.01 | S. cerevisiae deletion strains, locus YPR163C, strain tif3, active compounds read low 1.01 | S. cerevisiae deletion strains, locus YPR167C, strain met16, active compounds read low 1 | S. cerevisiae deletion strains, strain wtn01, active compounds read low 1.03 | S. cerevisiae strains, strain wild type, active compounds read low 1.01
